Compounds with a hit are over-represented: about 8% of the library has one in this group of screens.
KB-V1 MDR tox: qHTS assay for MDR1-selective chemotherapeutics: Primary screen using the drug-selected MDR subline cells KB-V1; KB-V1 MDR cells viability, CellTiter-Glo, 72 h; Potency, µM (top dose mostly 46.1 µM), hits mostly cytotoxic; actives 3.4% (n = 400,000); note: % is set by controls: 0 for no effect and ±100 for the full control effect; nearly all actives have a fitted effect of over 60% in size
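KB-V1, DMEM (no phenol red) + 10% FBS; cpd pin-transferred, titration series; 72 h, 37 degrees C; CellTiter-Glo, luminescence. Data normalized, curve-fit.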
KB-3-1 tox: qHTS assay for MDR1-selective chemotherapeutics: Primary screen using the parental adenocarcinoma cell KB-3-1 | KB-3-1 viability, CellTiter-Glo ATP luminescence, 72 h | Potency, µM (doses to about 46.1 µM), most hits filed as cytotoxic | actives 1.4% (n = 400,000); note: % is set by controls: 0 for no effect and ±100 for the full control effect; nearly all actives have a fitted effect of over 60% in size
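Here the drug-naive KB-3-1 line serves as comparator for MDR sub-line selectivity; cells received compound titrations, 72 h at 37 °C, then CellTiter-Glo readout.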
HT1080 IDH1KD tx: qHTS for induction of synthetic lethality in tumor cells producing 2HG: qHTS for the HT-1080-IDH1KD cell line | Potency, µM (doses to about 46.1 µM), for inactives: at the top dose activity, negative = toxicity, hits mostly cytotoxic | HT-1080 IDH1 knockdown viability, ATP luminescence, 48 h | actives 2% (n = 360,000);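 note: 0% = DMSO wells and -100% = cell-free medium wells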
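Assay cells: HT-1080 with IDH1 knockdown, 750 per well, RPMI/5% FBS. Exposure: 48 h at 37 °C following 2 h pre-incubation. Read: CellTiter-Glo luminescence; fitted concentration-response, curve class assigned.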
MCF10A rerep: A quantitative high throughput screen for small molecules that induce DNA re-replication in MCF 10a normal breast cells; MCF 10A DNA re-replication, Hoechst nuclear intensity, 48 h; Potency, µM (series often up to 46.1 µM), inactives show at the top dose activity, positive = re-replication, hits mostly activators; actives 2.9% (n = 350,000); AID 624296, 2012; note: % of control where 0% means no effect; nearly all actives have a fitted effect of over 50% in size
SW480 rerep: A quantitative high throughput screen for small molecules that induce DNA re-replication in SW480 colon adenocarcinoma cells; SW480 DNA re-replication, Hoechst DNA content imaging, 48 h; Potency, µM (series often up to 46.1 µM), for the others: at the top dose re-replication activation, most hits filed as activators; actives 1.8% (n = 340,000); AID 624297, 2012; note: % of control where 0% means no effect; nearly all actives have a fitted effect of over 55% in size
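Per well, 250 cells were exposed to pinned compound for 48 hr. Nuclear DNA was visualised with Hoechst (40 min, 37 C) and total object intensity recorded by fluorescence scanning.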
HT1080-NT tox: qHTS for induction of synthetic lethality in tumor cells producing 2HG: qHTS for the HT-1080-NT fibrosarcoma cell line. Potency, µM (top dose mostly 46.1 µM), without a hit: at the top dose activity, negative = less viability, most hits filed as cytotoxic. HT-1080-NT fibrosarcoma viability, CellTiter-Glo ATP luminescence, 48 h. actives 1.6% (n = 360,000);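 note: NT is the 2HG producing partner of a matched IDH1 knockdown line; 0% = DMSO-treated cells and -100% = media-only wells without cells; nearly all actives have a fitted effect of over 55% in size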
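750 cells/well, RPMI + 5% FBS; 2 h settle, compound pin-transfer, 48 h at 37 degrees C. CellTiter-Glo 10 min RT, luminescence. Normalized to DMSO and media-only wells.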
Numbers without * were called inactive; [ ] = remark or other dose. Calls come from the whole dose curve; as a rule, active = well fitted curve in the direction sought with a large enough effect; inconclusive = small, poorly fitted or top-dose-only effect, or another doubt; inactive = no such curve, though single readings can be large; an effect the other way counts as inactive or inconclusive. Potency is the fitted concentration of half-maximal effect.

COc1cc(/C=N/Nc2ccccn2)cc(OC)c1O was read as KB-V1 MDR tox inactive, KB-3-1 tox inactive, HT1080 IDH1KD tx -21%, MCF10A rerep -17%, SW480 rerep 19% and HT1080-NT tox -11%.
For N#C/C(=C\c1ccco1)C(=O)NCc1ccccc1 the results were KB-V1 MDR tox inactive, KB-3-1 tox inactive, HT1080 IDH1KD tx 1%, MCF10A rerep -4%, SW480 rerep -160% and HT1080-NT tox 0%.
`N#Cc1ccc(S(=O)(=O)N2CCN(c3nc(-c4cccs4)nc4ccccc34)CC2)cc1` gave KB-V1 MDR tox inactive and KB-3-1 tox inconclusive.
For COc1cccc(CC2(CO)CCCN(Cc3[nH]c4ccc(C)cc4c3C)C2)c1 (stereo unspecified) the results were KB-V1 MDR tox inconclusive, KB-3-1 tox inconclusive, HT1080 IDH1KD tx inconclusive, MCF10A rerep 3.3µM*, SW480 rerep inconclusive and HT1080-NT tox inconclusive.
Screening CC(C)CNC(=O)c1cccc(NC(=O)Cc2ccc(Br)cc2)c1 returned KB-V1 MDR tox 3.3µM*, KB-3-1 tox inconclusive, HT1080 IDH1KD tx -1%, MCF10A rerep 2%, SW480 rerep 1.5µM* and HT1080-NT tox 2%.
`O=S(=O)(Nc1ccc(-c2nc3cccnc3s2)cc1)c1cc(F)ccc1F` gave KB-V1 MDR tox inactive, KB-3-1 tox inactive, HT1080 IDH1KD tx 6%, MCF10A rerep 21µM*, SW480 rerep 18% and HT1080-NT tox 1%.
`CCc1ccc(NC(=O)c2ccc(NC(=O)C3CCCO3)cc2)cc1` (stereo unspecified) gave KB-V1 MDR tox 23µM*, KB-3-1 tox inactive, HT1080 IDH1KD tx 0%, MCF10A rerep 3%, SW480 rerep -5% and HT1080-NT tox -8%.
Screening Cc1ccc(-n2ncc3c(NCc4cccnc4)ncnc32)cc1C returned KB-V1 MDR tox inconclusive, KB-3-1 tox inconclusive, HT1080 IDH1KD tx -16%, MCF10A rerep 12%, SW480 rerep -1% and HT1080-NT tox -27%.
`O=C(Nc1cnn(Cc2ccc(F)cc2)c1)c1cnccn1` gave KB-V1 MDR tox inactive, KB-3-1 tox inactive, HT1080 IDH1KD tx 15%, MCF10A rerep inconclusive, SW480 rerep -5% and HT1080-NT tox 9%.
`CCc1cc2c(=O)c(-c3ccc4c(c3)OCCO4)coc2cc1OS(C)(=O)=O` gave KB-V1 MDR tox inconclusive, KB-3-1 tox inconclusive, HT1080 IDH1KD tx inconclusive, MCF10A rerep 11%, SW480 rerep 9.2µM* and HT1080-NT tox -28%.
For COCCNc1nc(NCc2ccccc2OC)c2sccc2n1 the results were KB-V1 MDR tox inconclusive, KB-3-1 tox inactive, HT1080 IDH1KD tx inconclusive and HT1080-NT tox inconclusive.
Cc1cccn2c(=O)c(/C=C(\C#N)C(=O)NC3CCS(=O)(=O)C3)c(N3CCC(C(N)=O)CC3)nc12 (stereo unspecified) was read as KB-V1 MDR tox inactive, KB-3-1 tox inactive, HT1080 IDH1KD tx 13%, MCF10A rerep inconclusive and HT1080-NT tox 7%.
`C#CC[N+](C)(C)CCCCCCCCCCCC` gave KB-V1 MDR tox inactive, KB-3-1 tox 2.1µM*, HT1080 IDH1KD tx 12µM*, MCF10A rerep 26µM*, SW480 rerep 12µM* and HT1080-NT tox 10µM*.
Screening COc1ccccc1CNc1nc(NCc2ccccc2F)c2sccc2n1 returned KB-V1 MDR tox 18µM*, KB-3-1 tox inconclusive, HT1080 IDH1KD tx 21µM* and HT1080-NT tox 23µM*.
For Cc1ccc(NC(=O)Nc2ccc(F)c(Cl)c2)cc1 the results were KB-V1 MDR tox inactive, KB-3-1 tox inactive, HT1080 IDH1KD tx -4%, MCF10A rerep 1%, SW480 rerep -3% and HT1080-NT tox 0%.
Cc1onc(-c2c(F)cccc2Cl)c1C(=O)Oc1ccccc1 was read as KB-V1 MDR tox inconclusive, KB-3-1 tox inactive, HT1080 IDH1KD tx 2% and HT1080-NT tox -5%.
Screening O=C(NCCc1ccccc1)c1cnc2ccccc2n1 returned KB-V1 MDR tox inactive, KB-3-1 tox inactive, HT1080 IDH1KD tx 24%, MCF10A rerep -8%, SW480 rerep -9% and HT1080-NT tox 13%.
`CC1CCN(C2=NC(=O)/C(=C/c3cn(-c4ccccc4)nc3-c3cccc(S(=O)(=O)N(C)C)c3)S2)CC1` gave KB-V1 MDR tox inactive, KB-3-1 tox inactive, HT1080 IDH1KD tx 0%, MCF10A rerep 5%, SW480 rerep 21µM* and HT1080-NT tox -2%.
`CC(CCCC(C)(C)O)NC(=O)c1cc(COc2ccc3ncccc3c2)on1` (stereo unspecified) gave KB-V1 MDR tox 5.8µM*, KB-3-1 tox inconclusive, HT1080 IDH1KD tx -22%, MCF10A rerep 6%, SW480 rerep -10% and HT1080-NT tox -5%.
Screening Nc1ncn([C@@H]2O[C@H](CO)[C@@H](O)[C@H]2O)c(=O)n1 returned KB-V1 MDR tox inconclusive, KB-3-1 tox inconclusive, HT1080 IDH1KD tx 1.8µM*, MCF10A rerep inconclusive, SW480 rerep -22% and HT1080-NT tox 1.6µM*.
`Cc1ccc(Cl)cc1NC(=O)N(C)CCO` gave KB-V1 MDR tox inactive, KB-3-1 tox inactive, HT1080 IDH1KD tx -3%, MCF10A rerep 15%, SW480 rerep 0% and HT1080-NT tox -3%.
For COc1cccc(NC(=O)CN(C)C(=O)c2cccc(NS(=O)(=O)c3ccccc3)c2)c1 the results were KB-V1 MDR tox inactive, KB-3-1 tox inactive, HT1080 IDH1KD tx 0%, MCF10A rerep 1%, SW480 rerep inconclusive and HT1080-NT tox 9%.
Screening COc1ccc(NC2CC(=O)N(c3ccc(C(=O)O)cc3)C2=O)cc1 (stereo unspecified) returned KB-V1 MDR tox inactive, KB-3-1 tox inactive, HT1080 IDH1KD tx -7%, MCF10A rerep 16%, SW480 rerep -8% and HT1080-NT tox inconclusive.
